Assay results published in ChEMBL document CHEMBL3433997, “St. Jude Leishmania screening dataset” (2016).

Columns and labels:
Format in all cases: functional
[1] = target: Solute carrier family 2, facilitated glucose transporter member 1 (Homo sapiens) (UniProt P11166); experiment: ST_JUDE_LEISH: Cytotoxicity at 2uM final concentration against transgenic Leishmania Mexicana promastigotes LmGLUT1 that are glucose transport deficient and complemented with the human glucose transporter GLUT1. Activity is measured by DNA content using SYBR green in vitro
[2] = target: Hexose transporter 1 (Plasmodium falciparum) (UniProt O97467); experiment: ST_JUDE_LEISH: Cytotoxicity at 2uM final concentration against transgenic Leishmania Mexicana promastigotes LmPfHT that are glucose transport deficient and complemented with the Plasmodium falciparum hexose transporter. Activity is measured by DNA content using SYBR green in vitro
[3] = target: Glucose transporter (Leishmania mexicana) (UniProt O61059); experiment: ST_JUDE_LEISH: Cytotoxicity at 2uM final concentration against transgenic Leishmania Mexicana promastigotes LmGT2 that are glucose transport deficient and complemented with the L. Mexicana glucose transporter 2. Activity is measured by DNA content using SYBR green in vitro

Solute carrier family 2, facilitated glucose transporter member 1 (Homo sapiens), sequence (P11166 whole entry): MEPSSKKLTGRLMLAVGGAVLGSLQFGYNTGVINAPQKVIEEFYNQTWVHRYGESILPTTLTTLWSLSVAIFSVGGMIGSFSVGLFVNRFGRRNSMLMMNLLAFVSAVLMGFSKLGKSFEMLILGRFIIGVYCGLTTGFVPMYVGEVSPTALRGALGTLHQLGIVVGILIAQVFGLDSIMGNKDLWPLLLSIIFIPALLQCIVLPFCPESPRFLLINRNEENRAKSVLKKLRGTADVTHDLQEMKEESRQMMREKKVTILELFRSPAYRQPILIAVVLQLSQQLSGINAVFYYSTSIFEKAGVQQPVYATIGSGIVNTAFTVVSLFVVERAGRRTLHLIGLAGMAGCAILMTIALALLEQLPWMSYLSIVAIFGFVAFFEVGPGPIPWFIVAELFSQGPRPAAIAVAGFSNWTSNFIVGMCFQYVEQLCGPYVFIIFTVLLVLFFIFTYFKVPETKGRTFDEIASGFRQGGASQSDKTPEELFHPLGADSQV

Row | Compound | inhibition [1] [%] | inhibition [2] [%] | inhibition [3] [%]
1 | Cc1[nH]c2ccccc2c1C(=O)C(C)Sc1nnc(-c2ccccc2Br)[nH]1 (stereo not given) | 0.54 | 2.81 | 0.86
2 | CC(C)(C)OC(=O)NCc1ccc(Nc2nnc(-c3cccc(C(=O)NCCC(c4ccccc4)c4ccccc4)c3)o2)cc1 | 8.74 | 10.6 | 7.8
3 | COc1cccc(CNC[C@@H](O)[C@H](Cc2ccccc2)NC(=O)c2cc(OC(C)C)cc(N3CCCCS3(=O)=O)c2)c1 | 0.5 | -0.88 | -0.67
4 | CCOC(=O)c1ccc(OCc2ccc(-c3ccccc3)cc2)cc1 | -0.38 | -0.13 | 0.75
5 | CC(C)C[C@H](Nc1ccnc(NCC2CCCCC2)n1)C(=O)Nc1ccccc1 | 3.81 | 3.97 | 3.2
6 | COc1ccc(Br)cc1/C=C/C(=O)Nc1cccc(C2CCCN(C)C2)c1 (stereo not given) | 6.13 | 5.55 | 7.45
7 | COc1ccc2c(=NN=C(C)c3ccccn3)cc(C)[nH]c2c1 | 5.68 | 9.51 | 4.08
8 | COc1cc(-c2nc3ccc(N4CCN(C)CC4)cc3[nH]2)cc(OC)c1OC | 2.08 | 2.62 | 4.21
9 | COc1cccc(CC(=O)N2CCC(n3c(C)nc4ccc(F)cc43)CC2)c1 | 2.08 | 4.64 | 2.33
10 | CC(=O)Nc1ccc(CN2CCN(C(c3ccc(F)cc3)c3ccc(F)cc3)CC2)cc1 | 5.18 | 3.45 | 2.11
11 | O=C(NCCCCCN1CCCN(C(=O)Nc2ccc(Cl)c(C(F)(F)F)c2)CC1)C1CC1c1ccc(Cl)c(Cl)c1 (stereo not given) | 2.42 | 0.79 | 0.24
12 | CCN(CC)CC(O)c1cc(-c2ccc(OC)cc2)nc2cc(Cl)ccc12 (stereo not given) | 6.97 | 5.08 | 7.55
13 | CCOC(=O)c1ccc(N2CCN(c3cc(C)ccc3C)CC2)c(NC(=O)Nc2ccc(Cl)c(Cl)c2)c1 | 0.52 | 0.93 | -0.25
14 | Oc1ccc(CCNCc2ccc(OCc3ccccc3)c(OCc3ccccc3)c2)cc1 | 75 | 76.6 | 68.5
15 | Oc1ccc(CCNc2nc(NCCCOc3cccc(CN4CCCCC4)c3Cl)nc(N3CCNCC3)n2)cc1 | 3.62 | 1.93 | 3.74
16 | Cn1nc(C(F)(F)F)c(-c2ccc(F)cc2)c1NC(=O)Nc1ccc(F)cc1F | 2.96 | 2.65 | 2.29
17 | CCc1c(CCNCCCCCCNCc2ccc3c(c2CC)OCO3)ccc(OC)c1OC | 10.6 | 0.77 | 4.01
18 | Cc1nn(-c2ccc(Cl)cc2)c2[nH]c(CN3CCN(c4cccc(Cl)c4)CC3)cc(=O)c12 | 20.2 | 21 | 17
19 | COc1cccc(OC2CCN(C(=O)c3ccc(-c4ccc(N5CCCC5=O)cc4C)cc3)CC2)c1 | 1.4 | 0.88 | 3.06
20 | O=C(C1CCN(c2nnnn2-c2ccccc2)CC1)N1CCc2ccccc2C1 | 13 | 15.6 | 14.1
21 | Cc1cccc2nc(-c3cccc(-c4cccc(C(=O)N5CCCCC5CN5CCC(O)C5)c4)c3)[nH]c12 (stereo not given) | 0.56 | 0.67 | -1.67
22 | O=C(NCCN1CCN(S(=O)(=O)c2ccc(OC3CCNCC3)c(Br)c2)CC1)c1ccc(Cl)c(Cl)c1 | 3.33 | 3.46 | 4.49
23 | COc1cc(Cc2cnc(N)nc2N)cc(OCC(C)(C)C(=O)O)c1OC | -1.6 | -1.08 | -0.23
24 | COc1ccc(C2CC(=O)C3=C(C2)NC(C)=C(C(=O)OC2CCCC2)C3c2cccc(O)c2)cc1OC (stereo not given) | 4.21 | 1.05 | 0.17

Row | Compound | inhibition [1] [%] | inhibition [2] [%] | inhibition [3] [%]
25 | COc1ccc2nccc(N3CCC(SCCNCc4cc5c(cn4)OCCO5)C3)c2n1 (stereo not given) | 0.61 | 0.85 | -2.04
26 | COc1cc(CNC[C@@H](O)[C@H](Cc2ccccc2)NC(=O)c2cc(OC(C)C)cc(N3CCCS3(=O)=O)c2)cc(OC)c1 | 4.85 | 4.74 | 2.1
27 | CCCC(=O)Nc1ccc(Nc2nc(C)cc(N3CCCC3)n2)cc1 | 1.82 | 4.49 | -0.91
28 | Cc1cccc(NC(=O)c2ccc(C(=O)NC3CCN(CC4CCCCC4)C3)cc2)c1 (stereo not given) | 5.04 | 3.98 | -1.15
29 | FC(F)(F)c1ccc2[nH]c(-c3ccc(-c4cccc(CN5CCCCC5)c4)cc3)nc2c1 | 2.89 | 2.01 | 0.4
30 | CCOC(=O)C1=C(C)N=c2sc(=Cc3cc(Cl)ccc3O)c(=O)n2C1c1ccc(OC)cc1 (stereo not given) | -0.92 | 0 | 0.91
31 | CN1CCN(c2nsc3ccc(-c4ccc(OCCN5CCCC5)cc4)cc23)CC1 | 13.2 | 11.4 | 9.39
32 | S=C(NCCCCCN1CCC(c2c[nH]c3ccccc23)CC1)Nc1cc(Cl)cc(Cl)c1 | 0.38 | -0.55 | 0.49
33 | O=C(Nc1ccc(Cl)cc1)c1cc(Cl)ccc1NC(=O)C1(c2ccc(Cl)cc2)CCCC1 | -0.07 | 2.74 | 1.43
34 | O=C(NC1CCCCC1)N(Cc1ccc(-c2ccc(CNC3CCCC3)cc2)cc1)C1CCN(Cc2ccccc2)CC1 | 1.76 | 3.96 | 5.15
35 | COc1ccc2nccc([C@@H](O)CN3CCC(NC(=O)c4ccc(CN5CCN(c6cccc(C)c6)CC5C)cc4)CC3)c2c1 (stereo not given in full) | 4.12 | 1.46 | -3.5
36 | COc1ccc2nc(C)cc(NCc3cccc4ccccc34)c2c1 | 2.2 | 3.81 | -0.28
37 | c1cc(CN2CCN(c3ccncc3)CC2)cc(-c2ccc(-c3nc4ccccc4[nH]3)cc2)c1 | 8.29 | 5.17 | 2.65
38 | CCCCCCCCCn1c(NCc2cc(Cl)ccc2O)nc2ccccc21 | 2.6 | 1.33 | 0.42
39 | Fc1ccc2[nH]c(-c3ccc(-c4ccc(CNCCN5CCNCC5)cc4)s3)nc2c1 | 0 | 1.98 | -0.23
40 | COc1cccc(CNC[C@@H](O)[C@H](Cc2ccccc2)NC(=O)c2cc(NC(C)C)cc(N3CCCCS3(=O)=O)c2)c1 | -0.22 | 1.05 | 0.68
41 | O=C(O[C@H]1CN[C@H](C#Cc2cc3c(Nc4ccc(OCc5cccc(F)c5)c(Cl)c4)ncnc3s2)C1)N1CCCC1 | 3.78 | 6.01 | 4.65
42 | CC(C)(C)c1ccc(O)c(CNC2CCCCC2)c1 | 4.48 | 3.36 | 3.1
43 | COc1ccc2nccc([C@@H](O)CN3CCC(NCCOc4ccccc4[N+](=O)[O-])CC3)c2c1 | 2.3 | 2.26 | 0.09
44 | COc1ccc2c(NN=Cc3ccc(F)cc3)ccnc2c1 | 1.29 | 2.43 | 1.85
45 | Oc1ccc(-c2nc3c(N4CCN(Cc5ccccc5)CC4)cccc3n2C2CCNCC2)cc1 | 3.29 | 7.64 | 2.62
46 | O=C(OCc1ccccc1)N1CCc2c([nH]c3ccccc23)C1CCC(F)(F)F (stereo not given) | 3.72 | 2.6 | 0.12
47 | CC1(C)CCCN(Cc2c(O)ccc3c(O)c(-c4nc5ccccc5s4)c(=N)oc23)C1 | 4.5 | 1.38 | -2.9
48 | CCOC(=O)c1c(-c2ccccc2)nc2c(sc3ccccc32)c1O | 5.5 | 5.15 | 5.35

Row | Compound | inhibition [1] [%] | inhibition [2] [%] | inhibition [3] [%]
49 | CS(=O)(=O)CCNCc1nc(-c2ccc3ncnc(Nc4ccc(OCc5ccccc5)c(Cl)c4)c3c2)cs1 | 4.21 | 3.42 | 2.9
50 | CCCCCCCCCCNCC(O)c1ccc(O)c(C(=O)OC)c1 (stereo not given) | -0.21 | 1.42 | 0.52
51 | CC(C)n1cc2c(ccc3nc(N)nc(N)c32)n1 | 7.23 | 17.1 | 5.96
52 | COc1ccc(N2CCN(C(CNC(=O)C3CCCCC3)c3ccc4c(c3)OCO4)CC2)cc1 (stereo not given) | 3.65 | 4.28 | 4.35
53 | CCN(CC)CCOc1ccc(C(O)(C#CC(O)(c2ccc(OCCN(CC)CC)cc2)c2ccc([N+](=O)[O-])cc2)c2ccc([N+](=O)[O-])cc2)cc1 (stereo not given) | 61 | 32.7 | 4.31
54 | COc1cc(F)c2ncc(Cl)c([C@@H](O)CN3CCC(NCc4cc5c(cn4)OCCO5)CC3)c2c1 | 9.42 | 8.83 | 5.13
55 | O=C(NCCCN1CCCC1=O)c1cnc(N2CCC(Oc3ccccc3)CC2)c(Cl)c1 | 0.56 | 3.58 | 0.19
56 | O=C(CCc1c[nH]cn1)Nc1ccc(-c2cccc(-c3nc4ccccc4[nH]3)c2)cc1 | 0.28 | 0.66 | 0.03
57 | COc1ccc(-c2cc(C(=O)N[C@@H](Cc3ccccc3)C(=O)NCCN3CCCCC3)ccc2O)cc1 | 5.18 | 2.26 | 4.04
58 | O=C(NCCCN1CCN(c2cccc(Cl)c2)CC1)c1ccc(-c2nc3cc(Cl)c(Cl)cc3[nH]2)cc1 | 11.3 | 8.6 | 13.7
59 | O=C(Nc1ccccc1)N(Cc1ccc(-c2cccc(CNC3CCCC3)c2)cc1)C1CCN(Cc2ccccc2)CC1 | 0.97 | 1.4 | 1.42
60 | CCCCc1ccc(C(=O)NC2CCN(C[C@H](O)c3ccnc4ccc(OC)cc34)CC2)cc1 | 66.8 | 65.3 | 76.8
61 | O=C(Nc1ccc(-c2cccc(-c3nc4cc(F)ccc4[nH]3)c2)cc1)c1ccncc1 | 13.9 | 14.2 | 12.9
62 | Clc1ccccc1C=NN=c1cc[nH]c2ccccc12 | 3.99 | 5.58 | 5.41
63 | N#Cc1cccc(Nc2nccc(NCC(O)c3ccc(C(F)(F)F)cc3)n2)c1 (stereo not given) | 3.05 | 3.09 | 0.03
64 | CC(CN(C)C)C(=O)Nc1ccc(-c2ccc(-c3nc4cc(F)ccc4[nH]3)cc2)cc1 (stereo not given) | 5.33 | 1.98 | 2.85
65 | Cc1cccc2c(C(=O)NC3CCN(Cc4ccccc4)CC3)cc(-c3cccnc3)nc12 | 1.6 | 1.08 | -0.31
66 | COc1ccc(NC(=O)c2ccc(Br)c(C)c2)cc1N1CCN(Cc2ccccc2)CC1 | 1.57 | 0.13 | -0.04
67 | Cc1cc(-c2ccc(NC(=O)N3CCc4cc(Br)c(N5CCN(C)CC5)cc43)cc2)cc(C)n1 | 9.14 | 8.41 | 10.1
68 | COC(=O)c1sc2ccccc2c1NC(=O)c1ccc(C)c(C)c1 | 5.3 | 4.87 | 5.56
69 | CCCCCCN1CCN(Cc2cccc(NC(=O)c3cccc(OCC)c3)c2)CC1 | 13.6 | 13.5 | 13.1
70 | Oc1cccc(-c2nc(-c3cccc(I)c3)c(-c3ccc(-c4nc(-c5cccc(O)c5)[nH]c4-c4cccc(I)c4)cc3)[nH]2)c1 | 4.52 | 4.72 | 4.57
